Reference: PubChem BioAssay (NCI)
About 79,000 compounds went through this panel and 15% of them were active in at least one assay; those are over-represented in the sample as a whole. The source made the active and inactive calls. Rule as the data show it: active = growth inhibition above about 70%; inactive = the rest.

Test: NCI Yeast Anticancer Drug Screen. Data for the cln2 rad14 strain (AID 165);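 also: 0% = growth equal to vehicle treated cultures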
Details: S. cerevisiae cln2 rad14 strain, at 50.0 µM, hits give high values
Procedure, shortened: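 Compounds are applied to the cln2 rad14 yeast strain, and growth is then compared with that of vehicle-treated cultures to give inhibition.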

SMILES	growth inhibition
CC1(c2ccc(C(O)c3ccccc3)s2)OCCO1 (stereo not given)	12.9% (inactive)
CCCCCCC(O)C/C=C/CCCCCC/C(C(=O)OC)=C(/O)C(=O)OCC (stereo not given)	-27.6% (inactive)
CCCCCc1c(-c2n[nH]c(C)c2CCCCC)n[nH]c1C	-7.85% (inactive)
Cc1cccc(CCSCCc2cccc(C)[n+]2[O-])[n+]1[O-]	17.4% (inactive)
O=C(Nc1ccc(Cl)cc1)OC(C(=O)c1ccccn1)c1ccccn1 (stereo not given)	5.75% (inactive)
CC(C)(O)c1cc(=O)n(-c2ccccc2)[nH]1	-64.8% (inactive)
O=C(Cc1ccccc1)OCC(=O)c1ccc(-c2ccccc2)cc1	39.8% (inactive)
O=C(Nc1ccccc1)c1ccccc1C(O)(c1ccccc1)c1ccc(Cl)cc1 (stereo not given)	11.1% (inactive)
CCOC(=O)C1/C(=N\N=C2\c3c(nnp3N(CCOS(C)(=O)=O)CCOS(C)(=O)=O)C(C(=O)OCC)C(c3ccc(OC(C)=O)cc3)C2C(=O)OCC)c2c(nnp2N(CCOS(C)(=O)=O)CCOS(C)(=O)=O)C(C(=O)OCC)C1c1ccc(OC(C)=O)cc1 (stereo not given)	4.25% (inactive)
CCCCCCCCCCCCCCCCCC(=O)Oc1ccc(OCc2ccccc2)cc1	16.2% (inactive)
Nc1nc(N)nc(CC(=O)O)n1	-60.2% (inactive)
N#Cc1c2c(c(-c3cccs3)n(C3OC(CO)C(O)C(O)C3O)c1=S)CCc1ccccc1-2 (stereo not given)	-20.4% (inactive)
CN(C)C=Nc1c(Br)cc(Br)c2nonc12	-23.8% (inactive)
COc1ccccc1NC(=O)CC(=O)N1N=C(N2c3ccccc3Sc3ccccc32)CC1c1ccccc1 (stereo not given)	22.7% (inactive)
N#Cc1nc(-c2cc([N+](=O)[O-])cc([N+](=O)[O-])c2)oc1N	1.8% (inactive)
O=C(Nc1ccc(Cl)cc1C(=O)O)c1ccc([N+](=O)[O-])cc1	38.8% (inactive)
O=CCC1CCCCC1	16.9% (inactive)
CC(C)(C)C(=CS(=O)/N=C/c1ccccc1)C(C)(C)C (stereo not given)	-7% (inactive)
COC(=O)/C=C/C(=N/N(C)c1ccccc1)c1ccccc1	-49% (inactive)
CC1CCC2(CC1)NN=c1s/c(=C\c3ccc(O)cc3)c(=O)n1N2 (stereo not given)	8.55% (inactive)

SMILES	growth inhibition
CCN(CC)CC(=O)Nc1c(C(N)=O)nnn1Cc1cc(Cl)c(C(=O)c2ccc(Cl)cc2)c(Cl)c1	7.95% (inactive)
O=c1[nH]c2ccccc2c(O)c1-c1ccccc1	-8.6% (inactive)
COC(=O)Oc1ccc(Cl)cc1Cl	-77.4% (inactive)
CC(C)(C)OC(=O)NC1CC=CCC1NC(=O)OC(C)(C)C (stereo not given)	-19.6% (inactive)
CC(C)(C)C(=O)/C(O)=C\c1ccccc1	-10.7% (inactive)
CCCS(CCC)=NS(=O)(=O)c1ccc(C)cc1	-0.8% (inactive)
CC(N)C(=O)NC(C(=O)NC1C(O)OC(CO)C(O)C1O)C(C)C (stereo not given)	7.95% (inactive)
CCN1C(=O)c2cc(=O)[nH]c(O)c2C1C (stereo not given)	-20.4% (inactive)
O=C1C=CC(Nc2ccc(Cl)c(Cl)c2)C1Nc1ccc(Cl)c(Cl)c1 (stereo not given)	28.6% (inactive)
CN(C)CCCNc1nnc(NCCCN(C)C)c2[nH]cnc12	-24.9% (inactive)
COC1=CC(=O)C2CC=C(C)CC2(C)C1=O (stereo not given)	18% (inactive)
CN1c2ccccc2C2CC(CC#N)CC(=O)C21 (stereo not given)	-12.2% (inactive)
CC1=CC=CNC1(N)Br (stereo not given)	19.4% (inactive)
CCc1nnc(N)o1	-2.5% (inactive)
CCC(C)CCOC(=O)c1ccc(N=Cc2ccc(C=Nc3ccc(C(=O)OCCC(C)CC)cc3)cc2)cc1 (stereo not given)	11.6% (inactive)
O=C1NC(CN2CCCCC2)C(=O)NC1CN1CCCCC1 (stereo not given)	-8.7% (inactive)
Cc1ccc(S(=O)(=O)/C=C\S(=O)(=O)c2ccc(C)cc2)cc1	-28.4% (inactive)
O=C(CNC(=O)OCc1ccccc1)NCCNCCNC(=O)CNC(=O)OCc1ccccc1	36.2% (inactive)
Cc1cc(C)c2c(SCc3ccc(Cl)cc3Cl)nc(N)nc2n1	-27.9% (inactive)
CC(=O)Nc1c(C)ccc([N+](=O)[O-])c1C	5.95% (inactive)
